Experimental data: PubChem BioAssay (NCI)
“And” between values parts separate entries of the source, which are not always exact repeats. Equal entries are not always repeated. This is part of a sample that, as a whole, favours compounds with a hit. Of some 83,000 tested, about 20% had one in any assay.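 48-hour exposure, single concentration, 96-well plates; percent growth endpoint where 0 means no net growth. Active: below 10.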 The source made the active and inactive calls.

Experiments:
Experiment in all cases: NCI-60 one-dose screen, 48 h (100 = growth as untreated, 0 = no growth, -100 = all killed)
Details in all cases: 10 µM unless noted
[1] = test system: T-47D breast
[2] = test system: BT-549 breast
[3] = test system: MDA-MB-435 melanoma
[4] = test system: SW-620 colon
[5] = test system: MCF7 breast
[6] = test system: HCT-116 colon
[7] = test system: HCC-2998 colon
[8] = test system: KM12 colon

Measured: growth

C#CCOc1ccc(-c2csc(NC(=O)C=C)n2)cc1NS(=O)(=O)c1cccc2c(N(C)C)cccc12
active: [5] 4.46% | [6] -72.2%
inactive: [1] 60.7% | [2] 58.6% | [3] 14.7% | [4] 10.3% | [7] 78.4% | [8] 63.1%

C=C(C)[C@@H]1CC[C@]2(COP(=O)(OCC)OCC)CC[C@]3(C)[C@H](CC[C@@H]4[C@@]5(C)CC[C@H](OP(=O)(OCC)OCC)C(C)(C)[C@@H]5CC[C@]43C)[C@@H]12
active: [5] 0.255% | [6] 6.75%
inactive: [1] 20.8% | [2] 65% | [3] 61% | [4] 38.4% | [7] 19.9% | [8] 54.2%

CCc1cc2c(cc1Cl)nc1c(=O)[nH]c(=O)nc-1n2CCOCC(C)(C)C
inactive: [1] 80.7% | [2] 95% | [3] 33.5% | [4] 89.5% | [5] 58.2% | [6] 73.3% | [7] 84.1% | [8] 76.5%

CS(=O)(=O)c1ccc(/C(=N/N=C(N)N)c2ccc(F)cc2)cc1
inactive: [1] 94.4% | [2] 98% | [3] 11.4% | [4] 59.9% | [5] 15.1% | [6] 33.7% | [7] 90.3% | [8] 58.2%

N#Cc1nc(-c2ccc(Cl)cc2)oc1N1CCC(S(=O)(=O)N2CCOCC2)CC1
inactive: [1] 103% | [2] 103% | [3] 99% | [4] 95.9% | [5] 94.3% | [6] 101% | [7] 102% | [8] 105%

COc1cc(-c2nc(-c3ccccc3)[nH]c2-c2ccnc(NCCCNS(=O)(=O)c3ccc(C(F)(F)F)cc3)n2)ccc1Cl
inactive: [1] 44.2% and 21.1% | [2] 44.7% and 67.2% | [3] 29.4% and 27.5% | [4] 46.8% and 55.9% | [6] 16.3% and 17.4% | [7] 48.5% and 51% | [8] 25% and 32.5%
9.62% (active) and 18.3% (inactive): [5]

C#CCOc1ccccc1C(OC(=O)c1ccccc1)C(=O)NC(C)(C)C(C)(C)C (stereo not given)
inactive: [1] 73.5% | [2] 85% | [3] 96.2% | [4] 96.9% | [5] 79.9% | [6] 60.5% | [7] 96.1% | [8] 92.7%

CC(O)c1cccc(/C(N)=N/C(N)=N/c2nc3ccccc3s2)c1 (stereo not given)
inactive: [1] 83.6% | [2] 117% | [3] 98% | [4] 98.2% | [5] 90.5% | [6] 70.1% | [7] 118% | [8] 83.2%

Cc1cc(Br)ccc1-n1cc(C#N)c(N)c1C(=O)c1ccc(Br)cc1
inactive: [1] 101% | [2] 89.8% | [3] 100% | [4] 117% | [5] 95.2% | [6] 88.6% | [7] 110% | [8] 107%

O=c1c2ccccc2cc2n1CCN=C2c1ccccc1
inactive: [1] 91.7% | [2] 116% | [3] 104% | [4] 96% | [5] 94.7% | [6] 106% | [7] 109% | [8] 104%

O=C(CCCCCCNC(=O)C(O)(O)C(F)(F)F)Nc1ccc(-c2ccccc2)cc1
inactive: [1] 11.5% | [2] 14.8%
active: [3] 7.66% | [4] 2.53% | [5] 9.59% | [6] 4.14% | [7] -0.948% | [8] 8.38%

O=C1C(SCc2ccccc2)=C(Cl)CN1c1ccccc1
inactive: [1] 88% | [2] 108% | [3] 96.8% | [4] 102% | [5] 40.6% | [6] 88.5% | [7] 103% | [8] 98.3%

NC1=NC2(CCCC2)N(c2ccc(S(=O)(=O)Nc3nccs3)cc2)C(N)=N1
inactive: [1] 103% | [2] 102% | [3] 107% | [4] 105% | [5] 97.6% | [6] 109% | [7] 109% | [8] 101%

Cc1nc(/N=C(N)/N=C(\N)c2cccc(Br)c2)sc1C
inactive: [1] 56.4% | [2] 84.7% | [3] 10.8% | [4] 33% | [5] 13.2% | [6] 25.4% | [7] 64.9% | [8] 37.4%

O=C(O)CC1CCN(c2ccc3nnc(Cl)n3n2)CC1
inactive: [1] 96.8% | [2] 101% | [3] 105% | [4] 102% | [5] 91.2% | [6] 103% | [7] 107% | [8] 98.1%

O=C(/C=C/c1ccccc1)c1cccc(O)c1
inactive: [1] 97.8% | [2] 95.4% | [3] 95.9% | [4] 104% | [5] 14% | [6] 80% | [7] 111% | [8] 88.8%

O=C(Nc1ccccc1)Nc1nc2ccc([N+](=O)[O-])cc2[nH]1
inactive: [1] 14.7% | [2] 77.8% | [3] 55.3% | [4] 56% | [5] 53.7% | [6] 39.4% | [7] 60.4% | [8] 45.2%

COc1ccc2c(c1)c(-c1nn3cc(-c4ccncc4)nc3s1)cn2C
inactive: [1] 42.4% | [2] 71.5% | [3] 96.3% | [4] 69.5% | [5] 19.3% | [6] 55.1% | [7] 87.2% | [8] 83.3%

CN1CC[C@@H]2[C@@]3(C)CC[C@H](O)C(C)(C)[C@@H]3CC[C@@]2(C)[C@]2(C)CC[C@@]3(CO)CCC(C)(C)C[C@@H]3C12 (stereo not given in full)
inactive: [1] 79.8% | [2] 96.7% | [3] 95.7% | [4] 90.2% | [5] 77% | [6] 77.9% | [7] 27.5% | [8] 96.2%

COC(=O)CCSC1=C(C)C(=O)c2ccccc2C1=O
inactive: [1] 43.5% | [2] 88.8% | [3] 106% | [4] 96.3% | [5] 73.3% | [6] 91.5% | [7] 111% | [8] 82.7%

O=C1/C(=C/c2cc(F)cc(F)c2)Cc2cc3c(cc21)OCO3
inactive: [1] 47.6% | [2] 35.4% | [4] 28.1% | [5] 29% | [6] 26.8% | [7] 65% | [8] 34.6%
active: [3] -44.3%

O=C(CCCCCCN1CC(=O)N2[C@@H](c3ccccc3Br)c3[nH]c4ccccc4c3C[C@H]2C1=O)NO
inactive: [1] 19.2% | [2] 87.1% | [3] 27.8% | [4] 24.7% | [5] 21.4% | [6] 12.7% | [7] 56.9% | [8] 73%

C#CCOc1ccccc1/C=N/Nc1nc(-c2ccc(Cl)cc2)cs1
inactive: [1] 71.9% | [2] 128% | [3] 104% | [4] 93.4% | [5] 77.5% | [6] 90.7% | [7] 120% | [8] 91.4%

Cc1ccc(Nc2nc(SC(C)C)nc(-c3ccccc3)c2C#N)cc1
inactive: [1] 88.4% | [2] 79.6% | [3] 102% | [4] 89.2% | [5] 92.3% | [6] 92.1% | [7] 88.2% | [8] 96.1%

CC(=O)OC[C@]12CC[C@@H](C(=O)/C=C/c3cccnc3)[C@@H]1[C@H]1CC[C@@H]3[C@@]4(C)CC[C@H](OC(C)=O)C(C)(C)[C@@H]4CC[C@@]3(C)[C@]1(C)CC2
inactive: [8] 18.5%
active: [1] -16.7% | [2] -12.6% | [3] -1.17% | [4] 7.96% | [5] -26.8% | [6] -61.2% | [7] -63.2%

Cc1[nH]c(C(=O)Nc2ccc(S(=O)(=O)N3CCCCC3)cc2OCCOCCOCCOCCOCCOCCOCCOCCOCCOc2cc(S(=O)(=O)N3CCCCC3)ccc2NC(=O)c2[nH]c(C)c3c2CCCCC3=O)c2c1C(=O)CCCC2
active: [1] 7.19% | [2] 2.28% | [6] -32.3% | [7] -38.4%
inactive: [3] 18% | [4] 37.6% | [5] 11% | [8] 29.1%

O=C(CCCCCCNC(=O)C(O)(O)C(F)(F)F)Nc1ncc(-c2ccccc2)s1
active: [1] 8.47% | [2] -9.98% | [3] 0.873% | [4] 0.575% | [6] 2.27% | [7] -46.1% | [8] -28.7%
inactive: [5] 11.7%

O=C(CCCCCCNC(=O)C(O)(O)C(F)(F)F)Nc1ncc(-c2ccc(Br)cc2)s1
active: [1] 3.85% | [2] -20.5% | [3] 6.58% | [4] -16.2% | [5] 6.6% | [6] -26.3% | [7] -54.6% | [8] -67%

O=S(=O)(NCCCNc1nccc(-c2[nH]c(-c3ccccc3)nc2-c2ccc(F)c(O)c2)n1)c1cccc2ccccc12
inactive: [1] 51.3% | [2] 69.2% | [3] 36.9% | [4] 68.9% | [5] 44.9% | [6] 34.6% | [7] 99% | [8] 55.7%

CN1CCN(CCCCCC(=O)Nc2nc(-c3cccc(NS(=O)(=O)c4cccc5c(N(C)C)cccc45)c3)cs2)CC1
inactive: [1] 72.3% | [2] 90.7% | [3] 52.1% | [4] 92.8% | [5] 14.8% | [6] 51.6% | [7] 83.7% | [8] 79.6%
